About 83,000 compounds went through this panel and 20% of them were active in at least one assay; those are over-represented in the sample as a whole.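 Compound tested at a single concentration for 48 hours in 96-well plates; a percent growth value below 10 was scored as active.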 Activity calls are given as the source filed them.
Key:
Test in all cases: NCI-60 one-dose screen, 48 h (100 = growth as untreated, 0 = no growth, -100 = all killed)
Settings in all cases: 10 µM
OVCAR-8 ovarian = system: OVCAR-8 ovarian
OVCAR-5 ovarian = system: OVCAR-5 ovarian
OVCAR-4 ovarian = system: OVCAR-4 ovarian
SK-OV-3 ovarian = system: SK-OV-3 ovarian
IGROV1 ovarian = system: IGROV1 ovarian
OVCAR-3 ovarian = system: OVCAR-3 ovarian
HS 578T breast = system: HS 578T breast
NCI/ADR-RES ovarian = system: NCI/ADR-RES ovarian
T-47D breast = system: T-47D breast
BT-549 breast = system: BT-549 breast
MDA-MB-435 melanoma = system: MDA-MB-435 melanoma
SW-620 colon = system: SW-620 colon
MCF7 breast = system: MCF7 breast
HCT-116 colon = system: HCT-116 colon
HCC-2998 colon = system: HCC-2998 colon
KM12 colon = system: KM12 colon

Measured: growth

CC(C)=CCc1ccc(O)c(=O)cc1C(C)C
inactive: OVCAR-8 ovarian 12.4% | OVCAR-5 ovarian 52.4% | OVCAR-4 ovarian 31.2% | SK-OV-3 ovarian 18.5% | OVCAR-3 ovarian 43.4% | HS 578T breast 72.7% | T-47D breast 20.4% | MDA-MB-435 melanoma 30.7% | SW-620 colon 34.1% | MCF7 breast 21.5% | HCT-116 colon 17.3% | KM12 colon 26.4%
active: IGROV1 ovarian 1.88% | NCI/ADR-RES ovarian 1.61% | BT-549 breast -2.13% | HCC-2998 colon 7.5%

CN(C)C=Nc1cc(Cl)ccc1Cl
inactive: OVCAR-8 ovarian 114% | OVCAR-5 ovarian 104% | OVCAR-4 ovarian 99.9% | SK-OV-3 ovarian 110% | IGROV1 ovarian 118% | OVCAR-3 ovarian 113% | HS 578T breast 117% | NCI/ADR-RES ovarian 107% | T-47D breast 108% | BT-549 breast 112% | MDA-MB-435 melanoma 97.9% | SW-620 colon 103% | MCF7 breast 101% | HCT-116 colon 104% | HCC-2998 colon 108% | KM12 colon 110%

CCOC(=O)N1C=CC2C=CC1C1C=CC=CC2N1C(=O)OCC (stereo not given)
inactive: OVCAR-8 ovarian 96.5% | OVCAR-5 ovarian 95% | OVCAR-4 ovarian 97.8% | SK-OV-3 ovarian 97% | IGROV1 ovarian 97.8% | OVCAR-3 ovarian 100% | HS 578T breast 87.5% | NCI/ADR-RES ovarian 95.3% | T-47D breast 98.9% | BT-549 breast 89.4% | SW-620 colon 82% | MCF7 breast 76.8% | HCT-116 colon 94.7% | HCC-2998 colon 82.1% | KM12 colon 84.9%
active: MDA-MB-435 melanoma 3.79%

Cc1ccc(NC(=O)CSc2nc3ccccc3c(=O)n2CCc2ccccc2)c(C(=O)O)c1
inactive: OVCAR-8 ovarian 100% | OVCAR-5 ovarian 111% | OVCAR-4 ovarian 103% | SK-OV-3 ovarian 93.6% | IGROV1 ovarian 94.1% | OVCAR-3 ovarian 115% | HS 578T breast 106% | NCI/ADR-RES ovarian 118% | T-47D breast 96.2% | BT-549 breast 96.8% | MDA-MB-435 melanoma 97.3% | SW-620 colon 109% | MCF7 breast 93.8% | HCT-116 colon 92.7% | HCC-2998 colon 113% | KM12 colon 110%

COc1cc(NC(=O)CSc2nc3ccccc3c(=O)n2CCc2ccccc2)cc(OC)c1OC
active: SK-OV-3 ovarian -37.5% | IGROV1 ovarian 8.76% | OVCAR-3 ovarian -30.6% | T-47D breast -1.62% | BT-549 breast -4.65% | HCT-116 colon -0.608% | KM12 colon 7.82%
inactive: OVCAR-8 ovarian 30% | OVCAR-5 ovarian 65.9% | OVCAR-4 ovarian 53.8% | HS 578T breast 36.6% | NCI/ADR-RES ovarian 36.5% | MDA-MB-435 melanoma 32.1% | SW-620 colon 48.6% | MCF7 breast 51% | HCC-2998 colon 35%

O=c1oc2cc(OS(=O)(=O)c3ccccc3)ccc2c2c1CCCCC2
inactive: OVCAR-8 ovarian 60.4% | OVCAR-5 ovarian 83% | OVCAR-4 ovarian 53.7% | SK-OV-3 ovarian 84.3% | IGROV1 ovarian 83.4% | OVCAR-3 ovarian 81.5% | HS 578T breast 75.6% | NCI/ADR-RES ovarian 56% | T-47D breast 24.8% | BT-549 breast 59.9% | MDA-MB-435 melanoma 64.7% | SW-620 colon 44.2% | MCF7 breast 49.7% | HCT-116 colon 29% | HCC-2998 colon 59.1% | KM12 colon 41.1%

O=[N+]([O-])c1ccc(N/N=C/c2cccc3ccccc23)nc1
inactive: OVCAR-8 ovarian 104% | OVCAR-5 ovarian 96.7% | OVCAR-4 ovarian 90.4% | SK-OV-3 ovarian 105% | IGROV1 ovarian 89.8% | OVCAR-3 ovarian 122% | HS 578T breast 108% | NCI/ADR-RES ovarian 107% | T-47D breast 75.4% | BT-549 breast 106% | MDA-MB-435 melanoma 118% | SW-620 colon 117% | MCF7 breast 75.6% | HCT-116 colon 95.8% | HCC-2998 colon 101% | KM12 colon 99.1%

CCOC(=O)C(NC(=O)C(Cl)Cl)C(O)c1ccccc1 (stereo not given)
inactive: OVCAR-8 ovarian 102% | OVCAR-5 ovarian 102% | OVCAR-4 ovarian 110% | SK-OV-3 ovarian 116% | IGROV1 ovarian 77.7% | OVCAR-3 ovarian 109% | HS 578T breast 120% | NCI/ADR-RES ovarian 108% | T-47D breast 107% | BT-549 breast 112% | MDA-MB-435 melanoma 94.9% | SW-620 colon 100% | MCF7 breast 94.8% | HCT-116 colon 85.3% | HCC-2998 colon 110% | KM12 colon 110%

COc1ccc(-c2nc3sc(-c4ccccc4)c(-c4ccccc4)n3c2/C=C/C(=O)c2ccccn2)cc1
inactive: OVCAR-8 ovarian 67.9% | OVCAR-5 ovarian 115% | OVCAR-4 ovarian 43.7% | SK-OV-3 ovarian 103% | IGROV1 ovarian 82.6% | OVCAR-3 ovarian 81.3% | HS 578T breast 80.6% | NCI/ADR-RES ovarian 85.9% | T-47D breast 63.9% | BT-549 breast 85.5% | MDA-MB-435 melanoma 90.6% | SW-620 colon 91% | MCF7 breast 62% | HCT-116 colon 67.2% | HCC-2998 colon 90.9% | KM12 colon 83.6%

CSc1cc(SC)ncn1
inactive: OVCAR-8 ovarian 105% | OVCAR-5 ovarian 105% | OVCAR-4 ovarian 113% | SK-OV-3 ovarian 104% | IGROV1 ovarian 116% | OVCAR-3 ovarian 124% | HS 578T breast 115% | NCI/ADR-RES ovarian 118% | T-47D breast 105% | BT-549 breast 104% | MDA-MB-435 melanoma 115% | SW-620 colon 103% | MCF7 breast 97.8% | HCT-116 colon 102% | HCC-2998 colon 111% | KM12 colon 108%

COc1ccc(/C=C2/CN(C(=O)c3ccc(C)cc3)C/C(=C\c3ccc(OC)cc3)C2=O)cc1
active: HCT-116 colon -27%
inactive: OVCAR-8 ovarian 88.9% | OVCAR-5 ovarian 109% | OVCAR-4 ovarian 83.8% | SK-OV-3 ovarian 99.1% | IGROV1 ovarian 89.8% | OVCAR-3 ovarian 90.7% | HS 578T breast 92% | NCI/ADR-RES ovarian 86.7% | T-47D breast 69.3% | BT-549 breast 94% | MDA-MB-435 melanoma 41.3% | SW-620 colon 71.3% | MCF7 breast 32.8% | HCC-2998 colon 71.3%

COc1cc(Cl)cc(-c2nn(-c3cccc(NC(=O)Nc4cc(C(F)(F)F)cc(C(F)(F)F)c4)c3)cc2-c2ccncc2)c1
inactive: OVCAR-5 ovarian 21.6% | OVCAR-4 ovarian 11.9% | IGROV1 ovarian 23% | KM12 colon 12.2%
active: OVCAR-8 ovarian -2.46% | SK-OV-3 ovarian 6.84% | OVCAR-3 ovarian -1.62% | HS 578T breast 5.82% | NCI/ADR-RES ovarian 2.37% | T-47D breast 6.56% | BT-549 breast 6.61% | MDA-MB-435 melanoma -19.5% | SW-620 colon 7.18% | MCF7 breast 3.81% | HCT-116 colon -4.6% | HCC-2998 colon 9.5%

CC1CN(Cc2ccccc2)C(=O)NC1=O (stereo not given)
inactive: OVCAR-8 ovarian 103% | OVCAR-5 ovarian 115% | OVCAR-4 ovarian 123% | SK-OV-3 ovarian 111% | IGROV1 ovarian 124% | OVCAR-3 ovarian 135% | HS 578T breast 108% | NCI/ADR-RES ovarian 107% | T-47D breast 97.2% | BT-549 breast 103% | MDA-MB-435 melanoma 110% | SW-620 colon 110% | MCF7 breast 94.8% | HCT-116 colon 106% | HCC-2998 colon 110% | KM12 colon 113%

COc1ccc(CN2CCC(N3CCCC3=O)c3cc(Cl)ccc32)cc1 (stereo not given)
inactive: OVCAR-8 ovarian 104% | OVCAR-5 ovarian 93.3% | OVCAR-4 ovarian 95.3% | SK-OV-3 ovarian 105% | IGROV1 ovarian 104% | OVCAR-3 ovarian 120% | HS 578T breast 99.3% | NCI/ADR-RES ovarian 90.2% | T-47D breast 89.5% | BT-549 breast 67.6% | MDA-MB-435 melanoma 119% | SW-620 colon 102% | MCF7 breast 100% | HCT-116 colon 96.8% | HCC-2998 colon 105% | KM12 colon 103%

CC(C)=CCc1cc(O)cc2c1OC(C=C(C)C)C1=C2C(=O)C2=C(C1=O)S(=O)(=O)CCN2 (stereo not given)
active: OVCAR-4 ovarian 5.54% | IGROV1 ovarian -0.954% | OVCAR-3 ovarian 0.638% | T-47D breast -0.36% | MDA-MB-435 melanoma -68.3% | SW-620 colon 4.52% | MCF7 breast -50% | HCT-116 colon -8.73%
inactive: OVCAR-8 ovarian 10.8% | OVCAR-5 ovarian 152% | SK-OV-3 ovarian 84.7% | HS 578T breast 70.3% | NCI/ADR-RES ovarian 91.7% | BT-549 breast 58.9% | HCC-2998 colon 36.4% | KM12 colon 69.2%

O=C(Nc1cccc(Cl)c1)Nc1nccs1
inactive: OVCAR-8 ovarian 97.9% | OVCAR-5 ovarian 109% | OVCAR-4 ovarian 90.6% | SK-OV-3 ovarian 100% | IGROV1 ovarian 97.5% | OVCAR-3 ovarian 114% | HS 578T breast 115% | NCI/ADR-RES ovarian 91% | T-47D breast 73% | BT-549 breast 90.1% | MDA-MB-435 melanoma 62% | SW-620 colon 103% | MCF7 breast 57.8% | HCT-116 colon 94% | HCC-2998 colon 89.7% | KM12 colon 81.2%

Clc1nc(Cl)c2c(ncn2C/C=C\Cn2cnc3c(Cl)nc(Cl)nc32)n1
inactive: SK-OV-3 ovarian 34.5% | NCI/ADR-RES ovarian 11%
active: OVCAR-8 ovarian -83% | OVCAR-5 ovarian -76.7% | OVCAR-4 ovarian -69% | IGROV1 ovarian -83.7% | OVCAR-3 ovarian -98.9% | HS 578T breast -53% | T-47D breast -47% | MDA-MB-435 melanoma -44.9% | SW-620 colon -92.2% | MCF7 breast -1.6% | HCT-116 colon -15.4% | KM12 colon -94.5%

O=C1OCC2=C1C(c1cccc(Cl)c1)c1cc3c(cc1N2CCO)OCCO3 (stereo not given)
active: OVCAR-8 ovarian 1.27% | OVCAR-3 ovarian -52.2% | HS 578T breast -6.14% | NCI/ADR-RES ovarian 0.234% | MDA-MB-435 melanoma -42.1% | HCT-116 colon 6.21% | KM12 colon -32.8%
inactive: OVCAR-5 ovarian 30.3% | OVCAR-4 ovarian 56.2% | SK-OV-3 ovarian 26.1% | IGROV1 ovarian 22.2% | T-47D breast 73.5% | BT-549 breast 32.4% | SW-620 colon 18.7% | MCF7 breast 18%

O=C(O)CN1C(=O)c2cccc3cccc(c23)C1=O
inactive: OVCAR-8 ovarian 98.8% | OVCAR-5 ovarian 105% | OVCAR-4 ovarian 100% | SK-OV-3 ovarian 94% | IGROV1 ovarian 111% | OVCAR-3 ovarian 118% | HS 578T breast 108% | NCI/ADR-RES ovarian 102% | T-47D breast 90.1% | BT-549 breast 104% | MDA-MB-435 melanoma 104% | SW-620 colon 106% | MCF7 breast 87.4% | HCT-116 colon 102% | HCC-2998 colon 103% | KM12 colon 107%
